# Data taken from PubChem BioAssay AID2451 (National Center for Advancing Translational Sciences (NCATS), 2010).
# Hit rate of the full screen: of about 290,000 compounds, about 2,100 (0.72%) were called active. Where a call stands in place of a potency, no number is given. Another 4% or so got no clear call; they are omitted. Calls come from the whole dose curve; as a rule, active = well fitted inhibition curve with a large enough effect; inconclusive = small, poorly fitted or top-dose-only effect, or effect the other way; inactive = flat fitted curve, though single readings scatter. The sample as a whole holds a higher share of actives than the screen did.
# Biological target: Fructose-bisphosphate aldolase (Giardia intestinalis (strain ATCC 50803 / WB clone C6)) (UniProt A8B2U2)
# Sequence (A8B2U2 whole entry, looked up): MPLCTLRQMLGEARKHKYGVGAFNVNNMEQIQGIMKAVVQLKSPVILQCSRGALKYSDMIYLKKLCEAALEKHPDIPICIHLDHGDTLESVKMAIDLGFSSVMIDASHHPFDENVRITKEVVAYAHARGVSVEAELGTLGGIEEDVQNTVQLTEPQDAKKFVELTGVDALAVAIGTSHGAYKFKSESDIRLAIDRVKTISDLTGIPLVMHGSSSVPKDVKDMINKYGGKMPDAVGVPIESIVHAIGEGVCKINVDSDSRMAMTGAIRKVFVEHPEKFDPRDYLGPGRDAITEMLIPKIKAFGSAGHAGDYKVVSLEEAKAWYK
# Experiment: qHTS Assay for Inhibitors of Fructose-1,6-bisphosphate Aldolase from Giardia Lamblia; note: nearly all actives have a fitted effect of over 55% in size
# Details: purified Giardia FBPA; series mostly up to 59.6 µM
# Procedure, shortened: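 40 nM FBPA preincubated 10 min at RT with compound (up to 57.5 uM final), then substrate plus GAPDH/TPI/NAD/arsenate coupling and diaphorase/resazurin added. Fluorescence read after 20 min at RT, 525/598 nm.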
# Potency is the fitted concentration of half-maximal effect.
row,SMILES,Potency
1,Cc1cc(C)c(C#N)c(N2CCC(C(N)=O)CC2)n1,inactive
2,Cc1ccc(OCc2n[nH]c(=S)n2-c2ccc(C)cc2)cc1,inactive
3,N#Cc1c(N2CCCCC2)nc(N)c2c(N)nc(SCC(=O)O)cc12,12.6 µM (active)
4,CC(CN1CCOCC1)OC(=O)c1ccc(C(C)(C)C)cc1 (stereo not given),inactive
5,Cc1cccc(N(Cc2ccccc2)C(=O)c2ccccc2F)c1,inactive
6,N#Cc1c(-c2ccccc2)cc(-c2ccccc2)nc1SCC(=O)O,inactive
7,O=C(NC(c1ccccc1)c1ccccc1)N1CCN(CCO)CC1,inactive
8,Cc1cnc(NC(=O)CSc2nnc(-c3ccccc3)n2Cc2ccccc2)s1,inactive
9,COc1ccc(-c2ccc(C3C4C=CCCC4(C)C(=O)N3Cc3ccccc3)c(F)c2)cc1OC (stereo not given),inactive
10,Nc1c(C(=O)NCc2ccccc2)nnn1Cc1cccc(Cl)c1,inactive
11,COc1ccccc1CN1CCN(Cc2cc(OC)c(OC)cc2OC)CC1,25.1 µM (active)
12,COC(=O)c1ccccc1NC(=S)NC(=O)c1ccccc1F,inactive
13,CSc1ccccc1NC(=O)c1ccc2c(c1)CCN2S(C)(=O)=O,inactive
14,Cc1ccc(NS(=O)(=O)c2ccc3c(c2)oc(=O)n3C)c(C)c1,inactive
15,O=C(Nc1cccc2ncccc12)C(Cl)(Cl)Cl,inactive
16,CC(NC(=S)NNS(=O)(=O)c1ccc(C(C)(C)C)cc1)c1ccccc1 (stereo not given),inactive
17,CCCc1nc2ccccc2c(=O)n1NC(=O)c1c(O)c2ccccc2[nH]c1=O,inactive
18,Cc1nc(-c2ccc(Cl)cc2)sc1C(=O)NN,inactive
19,CCN(CC)Cc1c(C(=O)N/N=C/c2cccc(OCc3ccc(F)cc3)c2)nnn1-c1nonc1N,inactive
20,Cc1nc(N2CCOCC2)sc1C(=O)NN,12.6 µM (active)
21,O=S(=O)(Nc1ccc2cn[nH]c2c1)c1ccccc1,inactive
22,CCCCC(=O)N/N=C/c1c(O)n(-c2ccccc2)c(=O)[nH]c1=O,8.89 µM (active)

row,SMILES,Potency
1,CN1C(=O)/C(=C\c2ccc(-c3ccccc3)o2)SC1=S,4.46 µM (active)
2,CC(=O)OCCN(CCCn1c(-c2ccncc2)nc2ccccc21)c1nc(-c2ccc(C)cc2)cs1,inactive
3,O=C(N/N=C/c1ccc(O)c2ccccc12)c1cccnc1,inactive
4,CN1CCN(CCCCOc2cccc3ccccc23)CC1,inactive
5,CSc1ccc(S(=O)(=O)N2CCC(C(=O)NCCc3ccccc3)CC2)cc1,inactive
6,COc1ccc(C(=O)NNS(=O)(=O)c2ccc(C)cc2)cc1,inactive
7,CCCc1nc2ccccc2c(=O)n1/N=C/c1ccc(O)c(O)c1,2.51 µM (active)
8,CC(C)CCNC(=O)c1ccc2c(Cl)c3c(nc2c1)CCC3,inactive
9,CC(C)CC(=O)N1CCN(Cc2cccc(Cl)c2)CC1,inactive
10,CCCOc1ccc(-c2nc(N)n[nH]2)cc1,inactive
11,CCOCCOC(=O)C1=C(C)NC(=O)NC1c1ccc2c(c1)OCO2 (stereo not given),inactive
12,Cc1ccccc1C(=O)N1CCC(C(=O)Oc2ccc(C#N)cc2)CC1,inactive
13,Cc1cccc(NC(=S)NCCc2ccc(Cl)cc2)c1C,inactive
14,Cc1cc(C)cc(NC(=O)C2CCN(c3nc(C)cc(C)n3)CC2)c1,inactive
15,CCOC(=O)C1(Cc2cccc(OC)c2)CCCN(C(=O)CCSC)C1 (stereo not given),inactive
16,CCNC(=O)CC1C(=O)N(c2ccc(OC)cc2)C(=O)N1CCOC (stereo not given),inactive
17,Cn1c(CCN2CCCC2)nc2cc(NS(=O)(=O)c3ccccc3)ccc21,inactive
18,Cc1ccc(-n2c(SCC(=O)N3CCC(C(=O)O)CC3)nc3ccccc3c2=O)cc1C,inactive
19,COc1ccccc1C1C(C(N)=O)=C(C)Nc2nc(CCCO)nn21 (stereo not given),inactive
20,COc1cc(CN2CCN(Cc3ccc(C)cc3)CC2)c([N+](=O)[O-])cc1OC,5.61 µM (active)
21,S=C(c1ccccc1)N1CCCC1,inactive
22,Cc1nnc(SCC(=O)NC2CCCC2)s1,inactive

row,SMILES,Potency
1,CCc1ccc2c(c1)C1(NN=C(c3ccccc3)S1)C(=O)N2 (stereo not given),15.8 µM (active)
2,O=C(CCCC(=O)N1CCN(c2cccc(Cl)c2)CC1)c1ccccc1,inactive
3,CCCOC1CCCN(C(=O)c2cc(COc3cncc(Cl)c3)on2)C1 (stereo not given),inactive
4,COc1ccc(C(=O)NCCSc2ccccc2C)cc1,inactive
5,CSc1nnc(C2CCCN(CC(=O)Nc3ccccc3N3CCOCC3)C2)n1C(C)C (stereo not given),inactive
6,COc1ccccc1/C=N/N1CCN(Cc2ccccc2Cl)CC1,inactive
7,CC(=O)NC(CC(=O)Nc1nccs1)c1ccccc1 (stereo not given),inactive
8,Oc1cc(O)c2c(c1)OC(c1ccc(O)c(O)c1)C(O)C2 (stereo not given),9.98 µM (active)
9,COc1cc(CN2CC(C)CC(C)C2)cc([N+](=O)[O-])c1O (stereo not given),inactive
10,COCCNC(=S)Nc1cc(S(=O)(=O)N2CCOCC2)ccc1N1CCCCC1,2.81 µM (active)
11,CC1(C)Cc2ccccc2/C(=C/C(=O)c2ccccc2)N1,inactive
12,Cc1ccc(/C=C(\C#N)C(=O)Nc2cccc3ncccc23)o1,5.61 µM (active)
13,O=C(COC(=O)Cc1ccc(F)cc1)Nc1cc(S(=O)(=O)N2CCOCC2)ccc1N1CCCC1,inactive
14,O=C(NCCCc1ccccc1)c1cc(COc2c(F)cccc2F)on1,inactive
15,Cc1cccc(NC(=O)CSc2nc3[nH]ncc3c(=O)[nH]2)c1,inactive
16,COc1cc(OC)c(C(=S)N2CCCC2)cc1OC,inactive
17,Cc1ccc(N(Cc2cc(=O)[nH]c3ccccc23)C(=O)CCl)cc1,inactive
18,O=C(Nc1cccc(Cl)c1)c1cc(S(=O)(=O)N2CCCCC2)c[nH]1,inactive
19,COc1ccc(NC(=O)c2cc(-c3cc(OC)c(OC)c(OC)c3)nc3ccccc23)c(OC)c1,inactive
20,COc1ccc(NC(=O)C(CC(C)C)NC(=O)C2CCC(C)CC2)cc1 (stereo not given),inactive
21,Cc1cccc(S(=O)(=O)N2CN(CC3CCCO3)c3nc4ccccc4nc32)c1 (stereo not given),inactive
